36 compounds from PubChem BioAssay (NCATS) can be followed below.

Inconclusive results are not listed. Where a call stands in place of a potency, no number is given. Activity calls are given as the source filed them. Calls follow the shape of the dose curve; as a rule, active = well fitted cell-killing curve with a large enough effect; inconclusive = small, poorly fitted or top-dose-only effect; inactive = no such curve, though single readings can be large or run the other way.

A short description of the experiment: qHTS of pediatric cancer cell lines to identify multiple opportunities for drug repurposing: Primary screen for Rh30 cells (AID 1347107). Also: nearly all actives have a fitted effect of over 75% in size. As to conditions: Rh30 rhabdomyosarcoma viability, CellTiter-Glo luminescence, 48 h; series mostly up to 46 µM. In short, it runs like this: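 Cells (500-1,000/well) rested 5 h, then received compounds for 48 h; metabolically active cells were measured by CellTiter-Glo luminescence. Final concentrations spanned up to 46 µM (MIPE, 11-point) or 0.59 nM-46 µM (NPC, 8-point) in primary screens, 11-point in follow-ups.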
On the technique in general: Quantitative high-throughput screening tests each substance at several concentrations.
With `FC1(F)C(F)(F)C(F)(F)C2(F)C(F)(F)C(F)(F)C(F)(F)C(F)(F)C2(F)C1(F)F` (stereo unspecified), the Potency entry was “inactive”.
Then `Nc1nc(N)c(-c2ccccc2)s1`, with “inactive”; and `C[N+]12CCC(CC1)C(OC(=O)C(O)(c1ccccc1)c1ccccc1)C2` (stereo unspecified), with “inactive”; and `NS(=O)(=O)c1ccc(Cl)c(S(N)(=O)=O)c1`, with “inactive”.
For the compound `CCOc1ccccc1C(N)=O`, the Potency entry was “inactive”.
As for `CCCCN=C(N)N=C(N)N`, the Potency result was “inactive”.
Regarding `COc1ccc(C(=O)c2ccccc2O)c(O)c1`, the Potency entry is “inactive”.
The same measure for `C[C@@H](O)[C@H]1C(=O)N2C(C(=O)O)=C(S[C@@H]3CN[C@H](CNS(N)(=O)=O)C3)[C@H](C)[C@H]12`: “inactive”; for `CCN(CC)CCNC(=O)COc1ccc(OC)cc1`: “inactive”; for `C[N+]1(CC2COC(c3ccccc3)(C3CCCCC3)O2)CCCCC1` (stereo unspecified): “inactive”.
The same measure for `CCCCNC(=O)NS(=O)(=O)c1ccc(N)cc1`: “inactive”; for `Cc1ccc(S(=O)(=O)NC(=O)NC2CCCC2)cc1`: “inactive”.
Consider `NC1CCN(c2nc3c(cc2F)c(=O)c(C(=O)O)cn3-c2ccc(F)cc2F)C1` (stereo unspecified), for which the Potency entry is “inactive”.
Consider `O=C(O)C1(C(=O)O)CCC1.[NH2-].[NH2-].[Pt+2]`, for which the Potency result is “inactive”.
In the case of `CCc1ccc(C(=O)C(C)CN2CCCCC2)cc1` (stereo unspecified), the Potency entry was “inactive”.
Take `CC(=C(CCOC(=O)C(C)C)SSC(CCOC(=O)C(C)C)=C(C)N(C=O)Cc1cnc(C)nc1N)N(C=O)Cc1cnc(C)nc1N`: the Potency entry was “inactive”.
Turning to `CCCCCCCCCCCCCCCC(=O)O`, the Potency result is “inactive”.
With `CN1CCC(OC(c2ccccc2)c2ccccc2)CC1`, the Potency entry was “inactive”.
With `CCCCCCCCCCCCSCCOCCO`, the Potency entry is “inactive”.
As for `CN(Cc1ccc(C(C)(C)C)cc1)Cc1cccc2ccccc12`, the Potency result is “inactive”.
Then `COc1cc(N)c(Cl)cc1C(=O)NC1CCN(Cc2ccccc2)CC1`, with “inactive”.
In the case of `O=C(O)CCC(=O)Nc1ccc(S(=O)(=O)Nc2nccs2)cc1`, the Potency entry was “inactive”.
On to `Cc1cc(CC(=O)O)c(C)n1-c1ccc(Cl)cc1`, for which the Potency entry was “inactive”.
As for `Cc1ccc(-c2ncc(Cl)cc2-c2ccc(S(C)(=O)=O)cc2)cn1`, the Potency result was “inactive”.
Then `O=C(Nc1ccc([N+](=O)[O-])cc1)Nc1ccc([N+](=O)[O-])cc1`, with “inactive”; and `O=C(CN1CCN(Cc2ccc3c(c2)OCO3)CC1)N1c2ccccc2Sc2ccccc21`, with “inactive”; and `OCc1ccccn1`, with “inactive”.
On to `COc1ccc(C(Cl)=C(c2ccc(OC)cc2)c2ccc(OC)cc2)cc1`, for which the Potency entry is “inactive”.
Regarding `N#C/C(=C1\SCC(c2ccccc2Cl)S1)n1ccnc1` (stereo unspecified), the Potency result is “inactive”.
Regarding `CCN(CC)CCOC(=O)C(Cc1cccc2ccccc12)CC1CCCO1` (stereo unspecified), the Potency entry is “inactive”.
Then `CCN1CCCC(OC(=O)C(c2ccccc2)c2ccccc2)C1` (stereo unspecified), with “inactive”; and `NCCNC(=O)c1ccc(Cl)cn1`, with “inactive”.
As for `CCN(CC)CCNC(=O)c1cc(Br)c(N)cc1OC`, the Potency result is “inactive”.
With `CCOC(=O)c1c(N)sc2c1CCN(Cc1ccccc1)C2`, the Potency entry was “inactive”.
For `CN1CCN(C2=Nc3ccccc3Sc3ccc(Cl)cc32)CC1`, the Potency result is “inactive”.
As to `CN1CCN(C2=Nc3cc(F)ccc3Cc3ccccc32)CC1`, the Potency entry is “inactive”.
